Values joined by “and” are separate entries in the source; they are usually repeats but may differ in a detail not shown here. Identical values can stand only once. Out of some 5,500 compounds screened, about 2,000 (36%) were called active. About 18% were inconclusive and are not listed. Rule as the data show it: active = normalized growth mostly below about 0.91 (no sharp cut-off); inconclusive = no clear call, values can overlap the other calls; inactive = mostly above about 0.92. Some of the results follow.
Assay: chemical genetic growth profiling, strain panel (AID 1159580);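 also: tested at 20 µM; growth read once vehicle control cultures reached saturation at 30 °C; 1 = growth at the plate median or of vehicle wells; lower values mean less growth of the strain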
Details: S. cerevisiae deletion strains, growth OD

Measured: normalized growth

O=C1CCCN1CC#CCN1CCCC1
inactive: locus YAL013W, strain DEP1, active compounds read low 1.02 and 1.01 | locus YAL021C, strain ccr4, active compounds read low 1.01 | locus YAL026C, strain drs2, active compounds read low 1.03 | locus YAL030W, strain snc1, active compounds read low 1.02 | locus YAL040C, strain CLN3, active compounds read low 1.01 | locus YBL061C, strain skt5, active compounds read low 1.02 | locus YBR009C, strain hhf1, active compounds read low 1.01 | locus YBR021W, strain FUR4, active compounds read low 0.985 and 1.01 | locus YBR023C, strain chs3, active compounds read low 1.02 | locus YBR171W, strain sec66, active compounds read low 1.02 | locus YBR229C, strain ROT2, active compounds read low 1 and 1.01 | locus YBR231C, strain swc5, active compounds read low 1.03 | locus YBR279W, strain paf1, active compounds read low 1.01 | locus YCL011C, strain gbp2, active compounds read low 1.02 | locus YCL016C, strain dcc1, active compounds read low 1.02 | locus YCL029C, strain bik1, active compounds read low 1.01 and 1.02 | locus YCL061C, strain MRC1 (second series), active compounds read low 1 | locus YCL069W, strain vba3, active compounds read low 1.02 | locus YCR088W, strain abp1, active compounds read low 1.03 | locus YDL005C, strain med2, active compounds read low 1.03 | locus YDL035C, strain GPR1, active compounds read low 1 and 1.03 | locus YDL040C, strain nat1, active compounds read low 1.01 | locus YDL074C, strain BRE1, active compounds read low 0.994 and 1.02 | locus YDL101C, strain DUN1, active compounds read low 0.997 and 1.01 | locus YDL134C, strain PPH21, active compounds read low 1.01 | locus YDL185W, strain tfp1, active compounds read low 1.03 and 1.01 | locus YDL192W, strain arf1, active compounds read low 1.01 and 1.02 | locus YDR001C, strain nth1, active compounds read low 1.02 | locus YDR069C, strain doa4, active compounds read low 1.03 | locus YDR101C, strain arx1, active compounds read low 0.979 and 1.01 | locus YDR137W, strain rgp1, active compounds read low 1.03 | locus YDR150W, strain NUM1, active compounds read low 1.01 and 1 and 1.02 | locus YDR159W, strain sac3, active compounds read low 0.999 | locus YDR162C, strain NBP2, active compounds read low 1.02 and 1.01 | locus YDR195W, strain ref2 1.02 | locus YDR297W, strain sur2, active compounds read low 1.02 | locus YDR318W, strain mcm21, active compounds read low 1.01 and 1.02 | locus YDR334W, strain swr1, active compounds read low 1.02 | locus YDR335W, strain msn5, active compounds read low 1.02 | locus YDR363W, strain ESC2, active compounds read low 1.01 | locus YDR388W, active compounds read low 1.01 | locus YDR392W, strain spt3, active compounds read low 1.01 | locus YDR502C, strain sam2, active compounds read low 1.02 and 1.01 | locus YEL003W, strain gim4, active compounds read low 1.02 | locus YEL037C, strain rad23, active compounds read low 1.02 | locus YEL061C, strain CIN8 (second series), active compounds read low 1.02 | locus YEL061C, strain CIN8, active compounds read low 1 | locus YER002W, strain NOP16, active compounds read low 0.985 | locus YER015W, strain faa2, active compounds read low 1.02 | locus YER016W, strain bim1, active compounds read low 1.01 | locus YER110C, active compounds read low 1.02 | locus YER111C, strain swi4, active compounds read low 1.03 | locus YER155C, strain BEM2 (second series), active compounds read low 1.03 | locus YER155C, strain BEM2, active compounds read low 0.994 and 1.01 | locus YER167W, strain BCK2, active compounds read low 1 and 1.02 | locus YFR010W, strain ubp6, active compounds read low 1.03 | locus YGL078C, strain dbp3, active compounds read low 1.02 and 0.999 | locus YGL086W, strain mad1, active compounds read low 0.999 and 1.03 | locus YGL167C, strain pmr1, active compounds read low 1.01 | locus YGL173C, strain kem1, active compounds read low 1.01 | locus YGL227W, strain vid30, active compounds read low 1.02 | locus YGL240W, strain doc1, active compounds read low 1.02 | locus YGL248W, strain PDE1, active compounds read low 1.02 and 1.01 | locus YGL253W, strain hxk2, active compounds read low 1.02 | locus YGR078C, strain PAC10, active compounds read low 1 and 0.996 and 1.01 | locus YGR135W, strain pre9, active compounds read low 1.04 and 0.991 | locus YGR229C, strain SMI1, active compounds read low 1 | locus YGR252W, strain gcn5, active compounds read low 1.1 and 1.03 | locus YHR013C, strain ard1, active compounds read low 1.04 | locus YHR027C, strain rpn1, active compounds read low 1.02 | locus YHR030C, strain SLT2, active compounds read low 1.01 and 1.02 | locus YHR079C, strain IRE1 (second series), active compounds read low 1.01 and 1.02 | locus YHR079C, strain IRE1, active compounds read low 1.02 | locus YHR094C, strain hxt1, active compounds read low 1.01 | locus YHR129C, strain ARP1, active compounds read low 1 | locus YHR142W, strain chs7, active compounds read low 1.05 | locus YHR200W, strain rpn10, active compounds read low 1.01 and 1.02 | locus YIL066C, strain RNR3, active compounds read low 1.02 and 1.03 | locus YIL073C, strain SPO22, active compounds read low 1.06 and 1.1 | locus YIL125W, strain kgd1, active compounds read low 1 and 1.01 | locus YIR030C, strain dcg1, active compounds read low 1.01 and 1.02 | locus YJL092W, strain hpr5, active compounds read low 1.01 | locus YJL095W, strain BCK1 (second series), active compounds read low 1.02 | locus YJL095W, strain BCK1, active compounds read low 1 and 1.03 and 0.996 | locus YJL115W, strain asf1, active compounds read low 1.04 | locus YJL129C, strain trk1, active compounds read low 1.04 | locus YJL134W, strain LCB3, active compounds read low 1.01 | locus YJL154C, strain vps35, active compounds read low 1.01 | locus YJL164C, strain tpk1, active compounds read low 1.02 | locus YJL166W, strain qcr8, active compounds read low 1.02 | locus YJL168C, strain set2, active compounds read low 1 and 1.02 | locus YJL187C, strain SWE1 (second series), active compounds read low 0.999 and 1 | locus YJL187C, strain SWE1, active compounds read low 1.02 | locus YJR043C, strain POL32, active compounds read low 1 and 1.02 | locus YJR066W, strain TOR1, active compounds read low 0.971
